{"source": "PubChem BioAssay AID1379", "about": "(National Center for Advancing Translational Sciences (NCATS), 2008)", "note": "About 560 (0.28%) of roughly 200,000 compounds were called active. The list comes from a sample in which actives are over-represented; it also holds similar structures and randomly drawn compounds. Values without a mark were called inactive. The call rests on the fitted dose curve; in most records, active means well fitted inhibition curve with a large enough effect; inconclusive means small, poorly fitted or top-dose-only effect; inactive means flat fitted curve, though single readings scatter. On the % scale 0 is the no-effect control and ±100 the full control effect; potency means the concentration at half of the fitted maximal effect.", "data": [{"target": "Luciferin 4-monooxygenase (Photuris pensylvanica) (UniProt Q27757)", "test": "Counterscreen for Luciferase (Kinase-Glo TM) Inhibition; further: nearly all actives have a fitted effect of over 60% in size", "conditions": "ATP luminescence, 8 min; series mostly up to 38.3 µM; activity change, negative = inhibition: at the top concentration", "protocol": "NCGC Assay Overview: NIH Molecular Libraries Screening Centers Network [MLSCN] NIH Chemical Genomics Center [NCGC] MLSCN Grant: None Luciferase (Kinase-Glo, Promega Corporation) was assayed for its ability to generate light using ATP and luciferin as substrates. The ATP concentration in the assay (10 uM) was within the linear range of enzyme activity for the assay conditions used.\nNCGC Assay Protocol Summary: Four uL of substrate mix (final concentration, 50 mM imidazole pH 7.2, 50 mM KCl, 7 mM MgCl2, 10 uM ATP, 0.01% Tween 20, 0.05% BSA) was dispensed into white 1536 well plates. Twenty-three nL of compound was delivered by a pin tool and 2 uL of luciferase detection mix (Kinase-Glo, Promega)) was added. Following 8-minute incubation at ambient temperature, luminescence was measured by a ViewLux (Perkin Elmer) at 5 seconds exposure/plate.", "values": [{"smiles": "C=CC1=C2C=C(C3CC3)N(CC(C)C)C=C2C(=O)C(C)(OC(=O)c2ccco2)C1=O", "note": "(stereo unspecified)", "activity change, negative = inhibition": "-1.36% [at 7.66 µM]"}, {"smiles": "O=C(O)CCC(=O)O", "activity change, negative = inhibition": "0.673% [at 39.9 µM]"}, {"smiles": "O=C(Oc1ccccc1)c1ccc2nccnc2c1", "activity change, negative = inhibition": "5.55%"}, {"smiles": "c1csc(-c2nc(-c3ccncc3)no2)c1", "activity change, negative = inhibition": "-13.5%"}, {"smiles": "COC/C=C/C1=CC2=CC(=O)C(C)(OC(=O)CCC(=O)OC)C(=O)C2=CO1", "note": "(stereo unspecified)", "activity change, negative = inhibition": "-2.02%"}, {"smiles": "COc1ccc(-c2noc(-c3ccc(C)cc3)n2)cc1", "activity change, negative = inhibition": "-1.12%"}, {"smiles": "CCCCC/C=C\\C/C=C\\CCCCCCCCCC(=O)NCC(=O)O", "activity change, negative = inhibition": "inactive"}, {"smiles": "COc1nc(-c2ccc(Cl)cc2)ccc1-c1noc(-c2cccs2)n1", "activity change, negative = inhibition": "0.069%"}, {"smiles": "C[C@H]1Cc2c(-c3ccccc3)nc3c(c2CO1)CN(C(=O)C1CC1)CC3", "activity change, negative = inhibition": "-7.42% [at 7.66 µM]"}, {"smiles": "Cc1ccnc(NC(=O)c2ccc(NC(=O)c3ccco3)cc2)c1", "activity change, negative = inhibition": "-2.89%"}, {"smiles": "COc1ccc(NC(=O)c2cccc(NC(=O)c3ccco3)c2)c(OC)c1", "activity change, negative = inhibition": "0.933%"}, {"smiles": "CC(=C/c1ccccc1)/C=N/NC(=O)c1cc(C)oc1C", "activity change, negative = inhibition": "-23.6%"}, {"smiles": "COCCN1C=C2C(=O)C(C)(OC(=O)C3CCCC3)C(=O)C=C2C=C1c1ccsc1", "note": "(stereo unspecified)", "activity change, negative = inhibition": "-8.74% [at 7.66 µM]"}, {"smiles": "COCCn1c(C)cc(C2=NNC(=Nc3ccc(F)cc3)SC2)c1C", "activity change, negative = inhibition": "inactive"}, {"smiles": "C[C@H]1Cc2c(-c3ccccc3)nc3c(c2CO1)CN(S(=O)(=O)c1ccc(Cl)c2nonc12)CC3", "activity change, negative = inhibition": "-6.5% [at 7.66 µM]"}, {"smiles": "COC(=O)C1=C(C(=O)OC)[C@@H]2N(C)c3ccccc3[C@@]23C[C@@H](C(=O)OC)N(S(=O)(=O)c2cccs2)C3=N1", "activity change, negative = inhibition": "-6.85% [at 7.66 µM]"}, {"smiles": "COC(=O)CCCC1=CC2=CC(=O)C(C)(OC(=O)c3cccs3)C(=O)C2=CN1c1ccc(CO)cc1", "note": "(stereo unspecified)", "activity change, negative = inhibition": "-0.663% [at 7.66 µM]"}, {"smiles": "COc1ccc2nc(Nc3nc4cc5c(cc4s3)OCCO5)sc2c1", "activity change, negative = inhibition": "1.58%"}, {"smiles": "CCCCCCCC/C=C\\CCCCCCCC(=O)OC[C@H](CO)OC(C)=O", "activity change, negative = inhibition": "2.45%"}, {"smiles": "COc1cccc(C(=O)Nc2ccc(N3CCCC3)cc2)c1", "Potency": "4.47 µM (active)"}, {"smiles": "CC(C)(Oc1ccc(C2CC2(Cl)Cl)cc1)C(=O)O", "note": "(stereo unspecified)", "activity change, negative = inhibition": "inactive"}, {"smiles": "CC(=NCc1ccco1)C1=C(O)c2ccccc2C1=O", "activity change, negative = inhibition": "-1.04%"}, {"smiles": "COc1ccccc1C(=O)Nc1ccc(NC(=O)c2ccco2)c(C)c1", "Potency": "10 µM (active)"}, {"smiles": "COc1ccc(Cc2nc(-c3ccccn3)no2)cc1OC", "activity change, negative = inhibition": "1.94%"}, {"smiles": "CCN1C(=O)N[C@@H](c2ccccc2)C(C(=O)OC)=C1C", "activity change, negative = inhibition": "-0.704% [at 7.66 µM]"}, {"smiles": "C=CCSc1nc2ccccc2[nH]1", "activity change, negative = inhibition": "-7.25%"}, {"smiles": "c1c2c(cc3sc(N4CCCCC4)nc13)OCCO2", "Potency": "12.6 µM (active)"}, {"smiles": "CC[C@@]12C=C(/C=C/c3ccccc3)[C@](CC)(C1)[C@H](c1ccccc1)CC2=O", "activity change, negative = inhibition": "0.444%"}, {"smiles": "C=C(C(C)=O)C(O)c1ccc([N+](=O)[O-])cc1", "note": "(stereo unspecified)", "activity change, negative = inhibition": "2.25%"}, {"smiles": "Cc1ccc(-c2cccc([C@H]3[C@@H]4C=CC[C@@H](C)[C@@H]4C(=O)N3Cc3ccccc3)c2)cc1", "activity change, negative = inhibition": "2.21% [at 39.9 µM]"}, {"smiles": "COc1cc(/C=N/NC(=O)c2ccccc2)ccc1OS(=O)(=O)c1ccccc1", "activity change, negative = inhibition": "-4.13%"}, {"smiles": "Cc1ccsc1C(=O)OCC(=O)c1cc(C)n(CC2CCCO2)c1C", "note": "(stereo unspecified)", "Potency": "12.6 µM (active)"}, {"smiles": "Cc1ccc(-c2cn3cc(C)ccc3n2)cc1", "Potency": "11.2 µM (active)"}, {"smiles": "Cc1cc2oc(=O)cc(-c3ccccc3)c2c(C)c1-c1ccc(OC(F)(F)F)cc1", "activity change, negative = inhibition": "2.9% [at 39.9 µM]"}, {"smiles": "Cc1ccc(N2CCN(C3=NC(=O)/C(=C\\c4cccs4)S3)CC2)cc1", "activity change, negative = inhibition": "6.68%"}, {"smiles": "CCCCC1=CC2=CC(=O)C(C)(OC(=O)CC)C(=O)C2=CN1CCCOC(C)C", "note": "(stereo unspecified)", "activity change, negative = inhibition": "-3.21% [at 7.66 µM]"}, {"smiles": "COC(=O)C1=C(C(=O)OC)[C@@H]2N(C)c3ccccc3[C@@]23C[C@@H](C(=O)OC)N(C(C)=O)C3=N1", "activity change, negative = inhibition": "0.685% [at 7.66 µM]"}, {"smiles": "OC[C@H]1O[C@@H](n2cnc3c(NC4CCCC4)ncnc32)[C@H](O)[C@H]1O", "activity change, negative = inhibition": "-4.96%"}, {"smiles": "COc1ccc(-c2nc3c(c4c2C[C@H](c2ccccc2)OC4)CN(S(=O)(=O)c2c(C)noc2C)CC3)c(C)c1", "activity change, negative = inhibition": "-5.25% [at 7.66 µM]"}, {"smiles": "CCOC(=O)C1=C(C)c2ccccc2OC1C(=O)OCC", "note": "(stereo unspecified)", "activity change, negative = inhibition": "2.5% [at 39.9 µM]"}, {"smiles": "N#Cc1cccc(CS(=O)(=O)c2nnnn2-c2cc(C(F)(F)F)cc(C(F)(F)F)c2)c1", "activity change, negative = inhibition": "-0.728%"}, {"smiles": "Cc1ccsc1/C=C1\\SC(N2CCOCC2)=NC1=O", "Potency": "12.6 µM (active)"}, {"smiles": "C[C@@]12CCC(=O)C=C1CC[C@H]1C2[C@@H](O)C[C@]2(C)[C@@H]1CC[C@@]2(O)C(=O)COC(=O)C1CCCC1", "note": "(stereo partly specified)", "activity change, negative = inhibition": "-5.73% [at 7.66 µM]"}, {"smiles": "CCc1ccc(-c2cc(C(=O)NCc3ccco3)c3ccccc3n2)s1", "activity change, negative = inhibition": "-13.6%"}, {"smiles": "CC1(OC(=O)c2ccc(Cl)nc2)C(=O)Cc2cc(-c3ccsc3)ncc2C1=O", "note": "(stereo unspecified)", "activity change, negative = inhibition": "-0.318% [at 7.66 µM]"}, {"smiles": "CCOC(=O)C1C/C(=C\\C(C)=O)c2cccc(C(F)(F)F)c2O1", "note": "(stereo unspecified)", "activity change, negative = inhibition": "6.29% [at 39.9 µM]"}, {"smiles": "CC(C)(C)OC(=O)NCCCC1=CC2=CC(=O)C(C)(OC(=O)c3ccco3)C(=O)C2=CO1", "note": "(stereo unspecified)", "activity change, negative = inhibition": "-0.651%"}, {"smiles": "CCN(CC)c1ccc(C(=O)N/N=C/c2ccc(N3CCOCC3)cc2)cc1", "activity change, negative = inhibition": "0.996%"}, {"smiles": "Brc1ccc2nc(N3CCCC3)sc2c1", "activity change, negative = inhibition": "-10.5%"}, {"smiles": "COCOc1cc(OC)ccc1C(=O)/C=C/c1ccc([N+](=O)[O-])cc1", "activity change, negative = inhibition": "-1.04%"}, {"smiles": "CCC1C/C(=C/c2cccs2)C(=O)/C(=C/c2cccs2)C1", "note": "(stereo unspecified)", "activity change, negative = inhibition": "1.29%"}, {"smiles": "COc1cccc(CC(=O)N2CCc3nc(COc4ccccc4)c4c(c3C2)CO[C@@H](C)C4)c1", "activity change, negative = inhibition": "-3.82% [at 7.66 µM]"}, {"smiles": "CC[C@H](C)[C@@H](NC(=O)O[C@@H]1C(=O)c2cc(OC)ccc2O[C@H]1c1cccc(OC)c1)C(=O)OC", "activity change, negative = inhibition": "4.76%"}, {"smiles": "NNc1nnc(NN)c2ccccc12", "activity change, negative = inhibition": "-1.53% [at 39.9 µM]"}, {"smiles": "CN(c1ccc2nc3ccccc3c(=O)n2n1)C1CCCCC1", "Potency": "6.31 µM (active)"}, {"smiles": "COc1ccc(/C=C2\\NC(=O)[C@@H]3Cc4ccccc4CN3C2=O)cc1", "activity change, negative = inhibition": "-1.84%"}, {"smiles": "COc1ccc(-c2nc3c(c4c2C[C@H](c2ccccc2)OC4)CN(C(=O)C2CC2)CC3)c(C)c1", "activity change, negative = inhibition": "-7.98% [at 7.66 µM]"}, {"smiles": "Cc1ccc(CC2(O)CCN(CCOc3ccc(O)cc3)CC2)cc1", "activity change, negative = inhibition": "-0.52% [at 39.9 µM]"}, {"smiles": "O=C1OCCN1C(=O)[C@H]1[C@H](c2ccccc2)C(c2ccc(F)cc2)=NN1c1ccccc1", "activity change, negative = inhibition": "4.83% [at 39.9 µM]"}, {"smiles": "Cc1ccc(-c2nc3ccccc3[nH]2)cc1NC(=O)c1sc2ccccc2c1Cl", "activity change, negative = inhibition": "-4.49%"}, {"smiles": "COc1cc(NC(=O)c2cc([N+](=O)[O-])ccc2Br)ccc1NC(=O)c1ccco1", "activity change, negative = inhibition": "1.81%"}]}]}
